Bioassay records as filed in PubChem BioAssay.
Anthrax LF prot: Bacillus anthracis LF protease inhibitors, primary screen, biochemical, multiplex microsphere, MLPCN library. multiplex microsphere protease cleavage assay. inhibition, % at 10 µM. AID 588501, 2011. actives 0.12% (n = 360,000)
BoNT A protease: BoNT/A light chain protease inhibitors, primary screen, biochemical, flow cytometry, MLPCN library | inhibition, % at 10 µM | Botulinum neurotoxin type A light chain protease (Clostridium botulinum A str. ATCC 3502) | actives 0.17% (n = 360,000) | multiplex microsphere protease substrate cleavage
Vc quorum ag: inducers of Vibrio cholerae quorum light production without autoinducers, primary screen, BH1578 luxS cqsA deficient, single point; V. cholerae BH1578 lux reporter, luminescence, 6 h; activation, % at 18.7 µM; actives 0.16% (n = 350,000); AID 588436, 2011; in the data active = activation mostly above about 9.7%, no sharp cut-off; inconclusive = no clear call, values can overlap the other calls; inactive = mostly below about 3.7%
BoNT F protease: BoNT/F light chain protease inhibitors, primary screen, biochemical, flow cytometry, MLPCN library; Multiplex microsphere protease cleavage assay; inhibition, % at 10 µM; actives 0.22% (n = 360,000); AID 588497, 2011; in the data active = inhibition above about 35%, passing the limit was not always enough; inconclusive = no clear call, values can overlap the other calls
Autofluor counter: counter-screen for toxin protease inhibitors: compound fluorescence | compound autofluorescence counterscreen, microsphere flow cytometry; active compounds read high | fluorescence intensity (test concentration not listed) | actives 3.1% (n = 360,000) | AID 624483; in the data active = fluorescence intensity above about 16000; inconclusive = no clear call, values can overlap the other calls
Hits are given with their value; - = inactive; ? = inconclusive; . = no result given. Most compounds without a hit are left out; they make up all but 3.5% or so of the library. Rule as the data show it, unless noted: active = inhibition above about 30%; inconclusive = no clear call, values can overlap the other calls; inactive = below that.

SMILES	Anthrax LF prot	BoNT A protease	Vc quorum ag	BoNT F protease	Autofluor counter
CC(=NNC(=S)N1CCN(c2ccccn2)CC1)c1nccs1	31	-	-	-	-
Cc1ccc(OCc2ccc(C(=O)NN)o2)c([N+](=O)[O-])c1	-	-	-	?	-
CCOc1cccc2cc(C(=O)NCc3ccc(OC)cc3)c(=N)oc12	-	-	-	-	-
O=C(c1ccccn1)N1CCN(C(=O)c2ccccn2)CC1	-	-	-	-	16386
O=C(CCNc1n[nH]c(=O)[nH]c1=O)N1CCOCC1	-	?	-	-	22002
Cn1ccnc1SCC(=O)Nc1nc2c(F)c(F)c(F)cc2s1	-	-	-	-	-
Cc1ccc(CC(CC(=O)O)C(=O)NC2CCCCC2)cc1 (stereo not drawn)	-	-	-	-	22833
CCn1c(CCNC(=O)c2ccc(OC)cc2)nnc1SCC(=O)Nc1ccccc1F	-	-	-	-	-
CCOC(=O)C1=C(Cn2cnc3ccccc32)NC(=O)NC1c1ccc(OC)cc1 (stereo not drawn)	-	-	-	-	16933
CC(C)(C)NC(=O)C1CCN(C(=O)c2ccc(Br)cc2)CC1	-	?	-	-	19805
COc1ccc(CC(=O)NNC(=O)c2ccc(SCc3cc(F)ccc3F)c([N+](=O)[O-])c2)cc1	-	-	-	-	22474
COc1cc(/C=N/Nc2nn3cnnc3c3ccccc23)ccc1O	-	?	-	-	21210
Cc1ccc(NC(=O)CCC(=O)NNC(=O)Nc2cccc(Cl)c2)c(C)c1	-	-	.	-	-
COc1ccccc1N1CC(C(=O)OC(C)C(=O)Nc2ccc(F)cc2)CC1=O (stereo not drawn)	-	-	-	-	-
Cc1ccc(CNC(=O)c2ccc(C#CC(C)(C)O)s2)cc1	-	?	-	-	22677
S=c1[nH]nc(C2CCCCC2)n1/N=C/c1ccc(Br)cc1	-	-	-	-	-
Cc1cc(NC(=O)CCC(=O)N(CC(=O)NCC2CCCO2)c2ccc(C(C)C)cc2)no1 (stereo not drawn)	-	-	-	-	-
CCc1ccc(C(=O)Nn2c(C)nc3ccccc3c2=O)cc1	-	-	-	-	-
Cc1nn(C)c(C(=O)NNC(=S)NCC(C)C)c1Cl	-	-	-	-	-
CCN1C=CC(=C2C(=O)c3ccccc3C2=O)C=C1	-	-	-	-	17505
CCOC(=O)c1cc(-c2ccc(F)cc2)n(CC(=O)NCc2cccnc2)c1C	-	-	-	-	-
CSc1ccccc1C(=O)NCCSc1ccccc1	-	-	-	-	16492
O=C(CSc1nnc(-c2ccc(Cl)cc2)n1-c1ccccc1)N/N=C/c1ccccc1C(=O)O	-	-	-	40.6	-
COc1cc(CNc2ccc(C)c(C)c2)cc(OC)c1OC	-	-	-	-	17356
CN(C)S(=O)(=O)c1ccc(N=Cc2c(C(F)(F)F)[nH]n(C)c2=O)cc1	-	-	-	-	-
SMILES	Anthrax LF prot	BoNT A protease	Vc quorum ag	BoNT F protease	Autofluor counter
O=C(O)c1ccc2c(c1)C(=O)N(CCc1c[nH]c3ccccc13)C2=O	-	-	-	-	-
FC(F)(F)c1ccc(Oc2ccc3c(C(F)(F)F)cc(C(F)(F)F)nc3n2)cc1	-	-	-	-	22830
CCCCCCCCC(=O)NNC(=O)c1c(O)c2ccccc2n(CC)c1=O	-	-	-	39	-
CNC(=O)COc1coc(CN2CCN(c3cccc(Cl)c3)CC2)cc1=O	-	-	-	-	-
CS(=O)(=O)N(CC(=O)N1CCCCCC1)c1cccc(F)c1	-	-	-	?	-
CCC(C(=O)N1CCN(c2ncccn2)CC1)c1ccccc1 (stereo not drawn)	-	-	-	-	-
COC(=O)CSc1nnc(CNS(=O)(=O)c2ccc(C)cc2)n1C	-	-	-	-	-
COc1cccc(OC)c1C(=O)Nn1c(C2CCC2)nc2ccccc2c1=O	-	?	-	-	19169
CCCCn1c(SCC(=O)OCC)nc2c1c(=O)[nH]c(=O)n2C	-	-	-	-	-
Cc1cc(C)cc(NC(=O)COc2coc(CN3CCc4ccccc43)cc2=O)c1	-	-	-	-	-
Cc1cc2ccccc2nc1SCC(=O)Nc1nc(-c2ccccc2)cs1	-	-	-	-	16277
Cc1cc(NC(=O)COC(=O)c2ccccc2[N+](=O)[O-])no1	-	-	-	-	-
O=C1c2cc(O)c(O)cc2S(=O)(=O)C1c1ccccc1 (stereo not drawn)	-	-	-	-	-
CC1(C(=O)Nc2nnc(SCc3ccccc3)s2)Cc2ccccc2C(=O)O1 (stereo not drawn)	-	-	-	-	22013
COC(=O)c1ccc(-n2nnnc2SCC(=O)NCc2cccc(C(=O)O)c2)cc1	-	-	-	-	-
Cc1ccc(-n2nc3c(=O)n(CCCC(=O)NC4CCC(C)CC4)nc(C)c3c2C)cc1 (stereo not drawn)	-	-	-	-	-
COc1ccc(CN2C(=O)c3cccnc3C2Nc2cc(Cl)ccc2OC)cc1 (stereo not drawn)	-	-	-	-	21495
